Experimental data as given in PubChem BioAssay (NCI).
The panel holds about 83,000 compounds, 20% with a hit somewhere; the sample as a whole holds those more often.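 For each line, cells grew in 96-well plates with the test compound present at a single concentration for 48 hours.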 Calls of active or inactive are those of the source. The calls were made as follows: active = growth percent below 10; inactive = the rest.

test system: HS 578T breast; assay: NCI-60 one-dose screen, 48 h (100 = growth as untreated, 0 = no growth, -100 = all killed); conditions: 10 µM unless noted

| Structure (SMILES) | growth |
| --- | --- |
| C=C(C)[C@@H]1CC[C@]2(COC(=O)c3cccnc3)CC[C@]3(C)[C@H](CC[C@@H]4[C@@]5(C)CCCN(C(=O)c6cccnc6)C(C)(C)[C@@H]5CC[C@]43C)[C@@H]12 | 59% (inactive) |
| C=C1C(=O)O[C@H]2[C@H]1CC/C(CNC(=O)/C=C/c1cc(OC)c(OC)c(OC)c1)=C\CC[C@@]1(C)O[C@@H]21 | 24.2% (inactive) |
| O=S(=O)(c1ccc(NCSc2nc3ccccc3s2)cc1)c1ccc(NCSc2nc3ccccc3s2)cc1 | 90.6% (inactive) |
| COc1ccc(S(=O)(=O)Oc2ccc(-c3sc4cc(OS(=O)(=O)c5ccc(OC)cc5)ccc4c3C(=O)c3ccc(OCCN4CCCCC4)cc3)cc2)cc1 | 107% (inactive) |
| Nc1nc(N)c2c(n1)NC(c1cccc(Nc3ccnc4cc(C(F)(F)F)ccc34)c1)CC(c1ccc(Cl)cc1)=N2 (stereo not given) | 62.1% (inactive) |
| COC(=O)[C@H]1Cc2c([nH]c3ccccc23)[C@H](c2ccc3c(c2)OCO3)N1 | 102% (inactive) |
| [2H]C([2H])([2H])Oc1c(F)cccc1/C=C/C(=O)/C=C(O)/C=C/c1cccc(F)c1OC([2H])([2H])[2H] | 112% (inactive) |
| C=C(C)[C@@H]1CCC[C@]2(C(=O)OC)CC[C@]3(C)[C@@H](CC[C@@H]4[C@@]5(C)CCCNC(C)(C)[C@@H]5CC[C@]43C)[C@@H]12 | 87.4% (inactive) |
| O=C(Nc1ncc(Cc2ccccc2)s1)c1ccc2c(c1)OCCO2 | 25.1% (inactive) |
| COc1ccc(-c2cc(-c3ccc(Nc4nc(Nc5ccc(Cl)cc5)nc(Nc5ccc(Cl)cc5)n4)cc3)no2)cc1 | 90.2% (inactive) |
| CNC(=O)c1cc(Oc2ccc3nc(NC(=O)NC(C)C)sc3c2)ccn1 | 74.6% (inactive) |
| O=C1NCCS(=O)(=O)/C1=C\C=C\c1cccc(C(F)(F)F)c1 | 51.1% (inactive) |
| NCCNc1ccc([N+](=O)[O-])cc1 | 106% (inactive) |
| Clc1ccc2c(NCCCn3cnc4c(N5CCCC5)nc(Cl)nc43)ccnc2c1 | 104% (inactive) |
| O=C(/C=C/c1ccc(Cl)cc1)c1ccc(Nc2ccnc3cc(Cl)ccc23)cc1 | 102% (inactive) |
| Oc1c(Cl)cc(Cl)c2ccc(CN3CCNCC3)nc12 | 70.4% (inactive) |
| O=C1c2ccccc2C(=O)c2cc(Cn3c[n+](Cc4ccc5ccccc5c4)c4ccccc43)ccc21 | 62.2% (inactive) |
| CC(C)(C#N)c1cc(C(=O)Nc2cc(Nc3ncccc3-c3ncnc4nc[nH]c34)ccc2F)cc(C(F)(F)F)c1 | 30.9% (inactive) |
| CC(C)n1cc(C2=C(c3cccc4ccccc34)C(=O)NC2=O)c2cc(Br)ccc21 | 45.8% (inactive) |
| O=CN1N=C(c2cccc(Nc3ccncc3)c2)CC1c1ccc2c(c1)OCO2 (stereo not given) | 94.2% (inactive) |

| Structure (SMILES) | growth |
| --- | --- |
| CC(=O)Cc1nsc(NC(=O)c2cc(-c3cc(Cl)ccc3Cl)oc2C)n1 | 106% (inactive) |
| O=C(O)COc1ccc(F)cc1 | 128% (inactive) |
| CC(Cc1cccc2ccccc12)C(N)=O (stereo not given) | 99.2% (inactive) |
| NC(=N\N=C/c1ccc(Cl)cc1Cl)/C(N)=N\N=C/c1ccc(Cl)cc1Cl | 33.2% (inactive) |
| CCOC(=O)CC1C(CNC(=O)NC)OC(n2cnc3c(NC(=O)Nc4ccccc4)ncnc32)C1O[Si](C)(C)C(C)(C)C (stereo not given) | 43.9% (inactive) |
| CCc1ccc(Cc2cnc(NC(=O)c3cc(C)oc3C)s2)cc1 | 23.6% (inactive) |
| CNc1nc2ncc(-c3c(C)noc3C)cc2n1Cc1ccccc1 | 39.3% (inactive) |
| CCCCC1=C(Br)C(=O)c2ncccc2C1=O | 104% (inactive) |
| Cc1ccc2nc(/C=C/c3ccc(N(C)C)cc3)cc(C)c2c1 | 34.9% (inactive) |
| CCN(CC)c1ccc(/C=N/NC(=O)c2ccccc2Nc2ccnc(C(F)(F)F)c2)c(O)c1 | 61.1% (inactive) |
| COc1cc2ncnc(Nc3ccc(S(=O)(=O)Nc4cc(C)on4)cc3)c2cc1OCCCN1CCOCC1 | 103% (inactive) |
| COc1ccc(-c2cc(-c3ccc(N(C)C)cc3)nc(NC(=O)c3cccnc3)n2)cc1 | 104% (inactive) |
| CC(=O)/C(Br)=C/c1ccc(Br)o1 | 26.7% (inactive) |
| N#CC1=C(N)Oc2c(ccc3cccnc23)C1c1ccccc1 (stereo not given) | 35.6% (inactive) |
| CCCS(=O)(=O)Nc1cccc(Nc2ncnc3cc(NC(=O)CCl)ccc23)c1Cl | 10.5% (inactive) |
| COC(=O)c1nc(-c2ccc(C)cc2)oc1N1CCOCC1 | 108% (inactive) |
| Cc1ccc(S(=O)(=O)N(CCC(=O)O)c2ccccc2)cc1 | 121% (inactive) |
| Nc1ncc(-c2ccc3ncnc(N4CCc5cc(F)c(Cl)cc54)c3c2)cc1C(F)(F)F | -4.39% (active) |
| OC1CSSC1Cn1cnc2c(Nc3ccc(F)c(Cl)c3)ncnc21 (stereo not given) | 103% (inactive) |
| COc1cc2c(c(OC)c1OC)C(=O)CC(c1cccc(C(=O)Nc3ccc(Br)cc3)c1)O2 (stereo not given) | 91.4% (inactive) |
